# Source: PubChem BioAssay (EPA / NIEHS)
# Results filed as inconclusive are left out. Calls of active or inactive are those of the source. How the source made its calls: active means hit-call score of the fitted dose curve at least 0.9, where 1 is the maximum; inconclusive means response in the unintended direction; inactive means score below 0.9.
# Read-out: xenobiotic metabolism (CYP1A2), CYP1A2 (gene 1544)
# Experiment: CLD_CYP1A2_6hr: CellzDirect (CLD) Gene Expression Assay for xenobiotic metabolism (CYP1A2) at 6 hours (AID 2283663);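 on AC50: potency is for induction meaning a rise in mRNA above DMSO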
# Protocol: CLD_6hr is a cell-based, multiplexed-readout assay that uses hepatocyte, a human liver primary cell, with measurements taken at 6 hours after chemical dosing in a 96-well plate.CLD_CYP1A2_6hr is one of 16 assay component(s) measured or calculated from the CLD_6hr assay. It is designed to make measurements of mRNA induction, a form of inducible reporter, as detected with chemiluminescence signals by Quantitative Nuclease Protection Assay (qNPA) technology.Data from the assay component CLD_CYP1A2_6hr was analyzed at the endpoint, CLD_CYP1A2_6hr, in the positive analysis fitting direction relative to DMSO as the negative control and baseline of activity. Using a type of inducible reporter, gain-of-signal activity can be used to understand changes in the reporter gene as they relate to the gene CYP1A2. Furthermore, this assay endpoint can be referred to as a primary readout. To generalize the intended target to other relatable targets, this assay endpoint is annotated to the cyp intended target family, where subfamily is xenobiotic metabolism.
# Human hepatocyte cultures were treated daily for two consecutive days with fresh dosing solutions containing appropriate concentrations of the 320 ToxCast chemicals (chemical identities were blinded to CellzDirect and other ToxCast collaborators), vehicle control (0.2% DMSO), and positive control inducers as summarized in Table 1. Due to the large number of treatment groups and chemicals examined, the ToxCast chemicals were divided into two groups (spanning two independent cultures of hepatocytes from separate donor preparations (Hu778: ToxCast plates 1 and 2; Hu776: ToxCast plates 3 and 4). Each preparation of human hepatocyte cultures was treated with respective vehicle control, medium only control, set of six positive controls/reference chemicals for the five hepatic receptor pathways, and a subset of eight of the ToxCast chemicals (indoxacarb, pyrithiobac-sodium, norflurazon, cyhalofop-butyl, methomyl, thiram, acetochlor, and propiconazole). These replicate data, coupled with internal replicates designed within the blinded ToxCast chemical library, provided additional data to evaluate interindividual differences between hepatocyte preparations and their potential impact on chemical profiles.Cell morphology and integrity were evaluated using phase-contrast microscopy as an indicator of hepatocyte cell health (Tyson & Green, 1987). Cultures for each treatment group (i.e., media, vehicle [0.2% DMSO], positive control inducers [multiple concentrations], and the ToxCast chemicals [multiple concentrations]) were observed and cell morphology was assessed relative to vehicle control cultures at each harvest time point (0, 6, 24, or 48 h). […] Images were evaluated at the conclusion of the study to assess changes in cell integrity and account for the effects of chemical exposure on uncharacteristic changes in concentration-dependent gene expression profiles. The results from these determinations of apparent cytotoxicity were annotated (yes/no) alongside the corresponding qNPA data for reference.At the conclusion of each treatment period, hepatocyte cultures (96-well) were washed with 1 volume of HBSS, lysed by addition of 25 ul ArrayPlate lysis buffer (HTG, Tucson, AZ), and 70 ul/well of Denaturation Oil, denatured by incubation at 95C for 10 min, and frozen at approximately -70C until analysis by nuclease protection assay (qNPA) (Roberts et al., 2007). For qNPA analysis, cell lysates were thawed at 50C for approximately 30 min, qNPA probes were added, and samples were incubated at 95C for 10 min to begin the detection process by denaturing the target RNA, dissociating the duplexes and secondary structure hybridization. At the conclusion of the hybridization period, S1 nuclease reagent was added to each sample to digest all nonprotected nucleotides at 50C for 60-90 min. […]
Structure (SMILES),outcome,AC50
CCSC(=O)N(CC(C)C)CC(C)C,inactive,–
CC(C)(c1ccc(O)cc1)c1ccc(O)cc1,inactive,–
COc1c(Cl)ccc(Cl)c1C(=O)O,inactive,–
S=C([S-])NCCNC(=S)[S-].[Mn+2],inactive,–
COC(=O)c1ccccc1C(=O)O,inactive,–
CSC(=O)c1cccc2nnsc12,–,33300 nM (active)
COC(=O)CSc1cc(N=c2sc(=O)n3n2CCCC3)c(F)cc1Cl,inactive,–
CCCCOCCOCCOCc1cc2c(cc1CCC)OCO2,–,5750 nM (active)
CCCN(CCC)c1c([N+](=O)[O-])cc(C(F)(F)F)c(N)c1[N+](=O)[O-],inactive,–
CCN(CC)C(=O)c1cccc(C)c1,inactive,–
N#CSCSc1nc2ccccc2s1,inactive,–
CCN(Cc1c(F)cccc1Cl)c1c([N+](=O)[O-])cc(C(F)(F)F)cc1[N+](=O)[O-],–,1740 nM (active)
COC(=O)c1c(Cl)nn(C)c1S(=O)(=O)NC(=O)Nc1nc(OC)cc(OC)n1,–,2540 nM (active)
CCOC(=O)[C@H](C)Oc1ccc(Oc2nc3ccc(Cl)cc3o2)cc1,inactive,–
CC1(C)C(C=C(Cl)Cl)C1C(=O)OCc1cccc(Oc2ccccc2)c1 (stereo not given),inactive,–
CCCOC(=O)c1ccc(C(=O)OCCC)nc1,inactive,–
CCC(C)OC(=O)N1CCCCC1CCO (stereo not given),inactive,–
CCCCC(CC)COC(=O)c1ccccc1C(=O)O (stereo not given),inactive,–
COC(=O)c1ccc(I)cc1S(=O)(=O)NC(=O)Nc1nc(C)nc(OC)n1,inactive,–
Oc1ccc(C(c2ccc(O)cc2)C(Cl)(Cl)Cl)cc1,–,266 nM (active)

Structure (SMILES),outcome,AC50
CC(C)(C)[C@@H](O)[C@@H](Cc1ccc(Cl)cc1)n1cncn1,inactive,–
CCOC(=O)C(C)Oc1ccc(Oc2nc3ccc(Cl)cc3o2)cc1 (stereo not given),inactive,–
CCCCOC(=O)C(C)Oc1ccc(Oc2ccc(C(F)(F)F)cn2)cc1 (stereo not given),inactive,–
c1ccc2[nH]c(-c3cscn3)nc2c1,–,5820 nM (active)
CCNc1nc(N)nc(Cl)n1,inactive,–
CCCCCCC(C)OC(=O)COc1nc(F)c(Cl)c(N)c1Cl (stereo not given),inactive,–
COC(=O)c1ccccc1S(=O)(=O)NC(=O)Nc1nc(OC(F)F)cc(OC(F)F)n1,inactive,–
S=C(S)NCCNC(=S)S.[Mn+2].[S-]C([S-])=NCCN=C([S-])[S-].[Zn+2],–,2750 nM (active)
COCCO,inactive,–
O=C(Nc1ccc([N+](=O)[O-])cc1Cl)c1cc(Cl)ccc1O,–,163 nM (active)
CCCN(CCC)C(=O)SCC,inactive,–
COc1nc(C)nc(NC(=O)NS(=O)(=O)c2ccccc2OCCCl)n1,inactive,–
OB(O)O,inactive,–
CCOC(=O)C(C)Oc1ccc(Oc2cnc3cc(Cl)ccc3n2)cc1 (stereo not given),inactive,–
CCCCCOC(=O)COc1cc(N2C(=O)C3=C(CCCC3)C2=O)c(F)cc1Cl,inactive,–
CCCCOC(=O)[C@@H](C)Oc1ccc(Oc2ccc(C(F)(F)F)cn2)cc1,inactive,–
CCC(O)=C1C(=O)CC(C(=O)O)CC1=O (stereo not given),–,1890 nM (active)
CCCCC(CC)CN1C(=O)C2C3C=CC(C3)C2C1=O (stereo not given),inactive,–
O=C(O)C1(C(=O)Nc2ccc(Cl)cc2Cl)CC1,inactive,–
CN(C)C(=O)Nc1ccc(Cl)c(Cl)c1,–,3050 nM (active)
